AT treatment: potential ataxia-telangiectasia treatment; F2112 A-T fibroblasts, KAP-1 phosphorylation AlphaLISA; neocarzinostatin DNA damage 30 min before lysis; Potency, µM (top dose mostly 57.5 µM), actives largely listed as activators; 320,000 tested, 0.19% active; AID 485349; also: nearly all actives have a fitted effect of over 45% in size
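hTERT-immortalized A-T patient fibroblasts (F2112), 500 cells/well in OPTI-MEM, 1% FBS, got compounds for 60 min, then NCS for 30 min at 37C. Lysates were then assayed for phospho-KAP-1 by AlphaLISA (anti-pKAP1 donor, anti-KAP1 acceptor beads), 6 hr at 25C.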
Tb PFK inh: inhibitors of T. brucei phosphofructokinase; T. brucei PFK, ADP-Glo luminescence; Potency, µM (series often up to 57.5 µM), actives largely listed as inhibitors; 330,000 tested, 0.17% active; AID 485367; also: nearly all actives have a fitted effect of over 60% in size
Target sequence (O15648 whole entry, looked up): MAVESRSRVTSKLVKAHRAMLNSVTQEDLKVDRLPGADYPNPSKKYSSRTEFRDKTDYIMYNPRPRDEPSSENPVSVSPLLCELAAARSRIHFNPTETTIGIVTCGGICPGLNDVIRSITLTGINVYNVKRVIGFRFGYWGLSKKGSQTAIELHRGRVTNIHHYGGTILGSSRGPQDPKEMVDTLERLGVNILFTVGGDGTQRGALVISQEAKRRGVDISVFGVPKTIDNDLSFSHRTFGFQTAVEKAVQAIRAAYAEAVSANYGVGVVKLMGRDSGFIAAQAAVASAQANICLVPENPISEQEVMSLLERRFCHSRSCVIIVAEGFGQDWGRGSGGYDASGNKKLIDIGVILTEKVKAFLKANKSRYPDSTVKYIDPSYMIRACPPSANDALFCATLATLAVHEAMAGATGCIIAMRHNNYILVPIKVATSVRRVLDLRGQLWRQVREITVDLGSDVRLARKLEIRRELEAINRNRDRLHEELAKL
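Luminescent ADP detection (ADP-Glo, two-step: ATP depletion then ADP-to-ATP conversion for luciferase) reported PFK activity after 45 min room-temperature reaction of 1.25 nM enzyme with 0.5 mM F6P and 0.1 mM ATP at pH 8.0.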
TCR act: activates T cell receptor signaling | primary human leukocytes, anti-CD3, IL-2 HTRF, 48 h | Potency, µM (series often up to 9.22 µM), hits mostly activators | 330,000 tested, under 10 active
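Primary human leukocytes were stimulated with a-CD3 beads plus compounds for 48 hr without co-stimulation; secreted IL-2 was quantified by HTRF using a-IL-2-K (europium cryptate) and a-IL-2-d2, excited at 320nm with acceptor emission read at 665nm.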
Integrin act MD: activators of alpha7 integrin expression for muscular dystrophy. alpha7betagal myoblasts, beta-gal FDG fluorescence, 48 h. 350,000 tested, 0.064% active. AID 624291. Potency, µM (doses to about 38.3 µM), actives largely listed as activators; also: nearly all actives have a fitted effect of over 60% in size
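Alpha7betagal+/- myoblasts (passage 13) were plated 16-24 hr, then exposed to compounds (1:260 dilution of DMSO stock) for 48 hours at 37C. After MPER lysis, β-galactosidase reporter activity was read as FDG fluorescence (ex 480/em 540) after 30 minutes.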
IL-2 act: activators of IL-2. IL-2 activation reporter assay, cell-based qHTS; stimulated with anti-CD3/CD4/CD28 beads; in transgenic mouse T cells. activation, % (series mostly up to about 46 µM). 360,000 tested, 0.065% active; in the data active = activation above about 50%; inconclusive = mostly about 30% to 49%
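Unstimulated transgenic mouse T cells, 750 per well, received compound and, after 60 minutes, anti-CD3/anti-CD4 bead plus anti-CD28 stimulation. EGFP and DsRed were quantified after 18 hours.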
PKM2 activator: PKM2 (human) enzyme activation; P14618; purified PKM2, Kinase-Glo ATP luminescence, activation; response scale: 0% is enzyme alone, no compound; Potency, µM (highest dose often 57.5 µM), usual class: activators; 260,000 tested, 0.34% active; also: nearly all actives have a fitted effect of over 55% in size
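Kinase-Glo luminescence reports ATP generated from ADP (0.1 mM) and PEP (0.5 mM) by purified hPK-M2 after 1 h at room temperature, pH 7.2 imidazole buffer; intermediate enzyme activity allows detecting inhibitors and activators.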
Numbers stand for hits; - = inactive; ? = inconclusive; . = not tested or not shown; [ ] = another dose, or the depositor's remark. The list is not random: actives were taken first. Their share in the collection is about 0.69%. Unless noted, calls follow the shape of the dose curve; as a rule, active = well fitted curve in the direction sought with a large enough effect; inconclusive = small, poorly fitted or top-dose-only effect, or another doubt; inactive = no such curve, though single readings can be large; an effect the other way counts as inactive or inconclusive.

SMILES | AT treatment | Tb PFK inh | TCR act | Integrin act MD | IL-2 act | PKM2 activator
O=C(Cc1cccs1)N1CCN(S(=O)(=O)c2ccc(Br)cc2)CC1 | - | - | - | - | - | 3.2µM
CCCCNC(=O)C(c1ccc(OCC(=O)OC)c(C(=O)OC)c1)N(Cc1ccccn1)C(=O)CCCCCN1C(=O)NC(c2ccc(-c3ccccc3)cc2)C(C(=O)OCc2ccccc2)=C1C (configuration not stated) | . | . | . | . | . | -
COc1ccccc1S(=O)(=O)Nc1ccc(-c2nnc3n2CCCCC3)cc1 | 3.5µM | - | - | - | - | 20µM
Cc1ccc2nc3c(cc(C(=O)NC4CCS(=O)(=O)C4)n3Cc3ccccc3)c(=O)n2c1 (configuration not stated) | 32µM | - | - | - | - | .
OC(COc1ccc(F)cc1Cl)CN1CCC(Cc2ccccc2)CC1 (configuration not stated) | 3.5µM | - | - | - | - | .
COc1ccc2[nH]c(=O)cc(C(=O)O)c2c1 | - | - | - | - | - | -
Cc1cc(C)n2c(SCc3ccc(Br)cc3)nnc2n1 | 3.55µM | - | - | - | - | -
COc1ccc2c(c1)c1ncn(Cc3ccco3)c(=O)c1n2C | - | - | - | - | - | 1.3µM
COc1ccc(CNC(=O)N2CCN(S(=O)(=O)c3ccccc3F)CC2)cc1 | - | - | - | - | - | .
CCOC(=O)c1cc(CC)sc1N1C(=O)CC(Sc2ncccc2C(=O)O)C1=O (configuration not stated) | - | - | - | - | - | -
CCCCCCCC1=Cc2ccc(F)cc2C(C(C(C)=O)C(=O)OC)N1C(=O)OC (configuration not stated) | . | . | . | . | . | -[11.5 µM]
NS(=O)(=O)c1ccc(NC(=O)c2cc(-c3ccccc3O)n[nH]2)cc1 | - | - | - | 10µM | - | .
Cc1ccccc1/C=C/c1cc[n+](C)cc1 | - | - | - | - | - | -
COC(=O)C1=C(C)N(Cc2ccccc2)C(=NCc2ccc(OC)cc2)N[C@H]1c1ccc(Br)cc1 | - | - | . | . | . | -
COc1ccc([C@]23Cc4cc(OC)c(OC)cc4C(O2)C2=C(CCCC2=O)O3)cc1 | -[11.5 µM] | -[11.5 µM] | . | . | . | -[11.5 µM]
Cc1noc(/C=C/N(C)C)c1S(=O)(=O)N1CCc2ccccc21 | 25µM | - | - | - | - | -
CC(C)(C)c1ccc(C(=O)c2c[nH]c(C(=O)O)c2)cc1 | - | - | - | - | - | 31.6µM
CCCCc1c(C)c(C#N)c2[nH]c3ccccc3n2c1=O | - | - | - | - | - | -
CNc1ccc(/C=C(\C#N)C(=O)Nc2ccccn2)cc1[N+](=O)[O-] | - | - | - | - | 87 | -
COCCN(CCOC)Cc1cc(=O)oc2ccccc12 | . | . | . | . | - | .
CC(C)NC(=O)CN1CCN(C(=O)CCl)CC1 | - | - | - | 7.1µM | - | -
C[C@@H](C(=O)NCc1ccc(C(F)(F)F)nc1)[C@H]1C[C@]1(C)[C@H](NC(=O)OCc1ccccc1)c1ccccc1 | . | . | . | . | . | -
Cn1c(CSCc2ccccc2Cl)n[nH]c1=S | - | - | - | - | - | -
CN(C)c1cccc2c(S(=O)(=O)N3CCCC3)cccc12 | 20µM | - | - | - | - | .
Cc1ccc(-c2nn(-c3ccccc3)cc2CN(Cc2ccccc2)C(=O)c2ccco2)o1 | . | - | - | - | - | 25µM
SMILES | AT treatment | Tb PFK inh | TCR act | Integrin act MD | IL-2 act | PKM2 activator
CC(C)(C)NC(=O)CSc1nc(-c2ccc(F)cc2)cs1 | - | - | - | - | - | -
COC(=O)C1=C(C(=O)OC)[C@@H]2N(Cc3ccccc3)c3ccccc3[C@@]23C[C@@H](C(=O)OC)N(S(=O)(=O)c2ccc(C#N)cc2)C3=N1 | . | . | . | . | . | -[11.5 µM]
Cc1nc(SCC(=O)Nc2cc(C(N)=O)cc(C(N)=O)c2)c2c(C)c(C)sc2n1 | 35µM | - | - | - | - | -
COCCNC(=O)C1(CC(C)C)C=CCN1C(=O)OC (configuration not stated) | . | . | . | . | . | -
Cc1nc(Sc2nnnn2C)c2c3c(sc2n1)CCC3 | - | - | - | - | - | -
CCn1c(=N)n(CC(=O)c2ccc(Cl)c(Cl)c2)c2ccccc21 | 28µM | - | - | - | - | .
COc1ccccc1-c1coc2c(CN3CCCCC3C)c(O)ccc2c1=O (configuration not stated) | - | - | - | - | - | -
Cc1ccc(CC2CC(=O)N(Cc3ccco3)C2=O)cc1 (configuration not stated) | - | - | - | - | - | ?

Source: PubChem
